Values joined by “and” are separate entries in the source; they are usually repeats but may differ in a detail not shown here. Equal values may be shown once. A structure can be active in one record and inactive in another. Active and inactive are the calls of the source. The calls were made as follows: active = hit-call score of the fitted dose curve at least 0.9, where 1 is the maximum; inactive = score below 0.9.
Experiments:
[1] = Tanguay_ZF_120hpf_AXIS: Oregon State University Tanguay Lab 120 Hour Post-fertilization zebrafish Assay for Axial Malformation (AID 2284398)
Summary of the method: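 Dechorionated 5D wild-type zebrafish embryos exposed statically, one per well, from 6 to 120 hpf at 28C, 0.64% DMSO. Axial malformation scored as present/absent by brightfield microscopy at 120 hpf; dead embryos not scored.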

[2] = Tanguay_ZF_120hpf_MORT: Oregon State University Tanguay Lab 120 Hour Post-fertilization zebrafish Assay for Mortality (AID 2284399)
Summary of the method: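 Dechorionated wild-type Tropical 5D zebrafish embryos, one per well from 6 hpf, static exposure to 120 hpf at 28C in sealed dark plates, 0.64% DMSO final. Mortality scored as binary by brightfield at 24 and 120 hpf.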

[3] = Tanguay_ZF_120hpf_EDEM: Oregon State University Tanguay Lab 120 Hour Post-fertilization zebrafish Assay for Edema Malformation (AID 2284400)
Procedure: (§1) Tanguay_ZF_120hpf is a whole embryo, multiplexed endpoint assay using zebrafish larvae exposed for 120 hours post fertilization on a 96-well plate.Tanguay_ZF_120hpf_EDEM is one of one assay component(s) measured or calculated from the Tanguay_ZF_120hpf assay. It is designed to make measurements of zebrafish development as detected with brightfield microscopy of developing zebrafish embryos.Data from the assay component Tanguay_ZF_120hpf_EDEM was analyzed into 1 assay endpoints. This assay endpoint, Tanguay_ZF_120hpf_EDEM, was analyzed in the positive analysis fitting direction relative to DMSO as the negative control and baseline of activity. […]
(§2) Zebrafish husbandry: Tropical 5D wild-type adult zebrafish were housed in at an approximate density of 1000 per 100 gallon tank at the Sinnhuber Aquatic Research Laboratory, Oregon State University, Corvallis, OR. […] At 24 hpf, embryos were assessed for photomotor response using a custom photomotor response analysis tool (PRAT) and for developmental toxicity endpoints (MO24: mortality at 24 hpf, DP: developmental progression, SM: spontaneous movement, and NC: notochord distortion). At 120 hpf, locomotor activity was measured using Viewpoint Zebralab and assessed for 13 endpoints. […] If mortality occurred for an embryo (at either 24 or 120 hpf), the non-mortality endpoints were not measured.

[4] = Tanguay_ZF_120hpf_MUSC: Oregon State University Tanguay Lab 120 Hour Post-fertilization zebrafish Assay for Muscle Malformation (AID 2284401)
Procedure: as §1, with “plate.Tanguay_ZF_120hpf_MUSC” for “plate.Tanguay_ZF_120hpf_EDEM”, “Tanguay_ZF_120hpf_MUSC” for “Tanguay_ZF_120hpf_EDEM”, “Tanguay_ZF_120hpf_MUSC,” for “Tanguay_ZF_120hpf_EDEM,”
as §2

[5] = Tanguay_ZF_120hpf_BRN: Oregon State University Tanguay Lab 120 Hour Post-fertilization zebrafish Assay for Brain Region Malformation (AID 2284402)
Summary of the method: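 Dechorionated wild-type Tropical 5D zebrafish embryos exposed statically from 6 to 120 hpf at 28C, one per well, 0.64% DMSO final. Brain malformation scored at 120 hpf by brightfield as present/absent; dead embryos not scored.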

[6] = Tanguay_ZF_120hpf_TCHR: Oregon State University Tanguay Lab 120 Hour Post-fertilization zebrafish Assay for Touch Responsive (AID 2284403)
Procedure: Tanguay_ZF_120hpf is a whole embryo, multiplexed endpoint assay using zebrafish larvae exposed for 120 hours post fertilization on a 96-well plate.Tanguay_ZF_120hpf_TCHR is one of one assay component(s) measured or calculated from the Tanguay_ZF_120hpf assay. It is designed to make measurements of zebrafish development as detected with brightfield microscopy of developing zebrafish embryos.Data from the assay component Tanguay_ZF_120hpf_TCHR was analyzed into 1 assay endpoints. This assay endpoint, Tanguay_ZF_120hpf_TCHR, was analyzed in the positive analysis fitting direction relative to DMSO as the negative control and baseline of activity. Using a type of morphology reporter, gain-of-signal activity can be used to understand changes in developmentals as they relate to the whole embryo. To generalize the intended target to other relatable targets, this assay endpoint is annotated to the zebrafish development intended target family, where the subfamily is embryonic functional response.
Zebrafish husbandry: Tropical 5D wild-type adult zebrafish were housed in at an approximate density of 1000 per 100 gallon tank at the Sinnhuber Aquatic Research Laboratory, Oregon State University, Corvallis, OR. […] At 24 hpf, embryos were assessed for photomotor response using a custom photomotor response analysis tool (PRAT) and for developmental toxicity endpoints (MO24: mortality at 24 hpf, DP: developmental progression, SM: spontaneous movement, and NC: notochord distortion). At 120 hpf, locomotor activity was measured using Viewpoint Zebralab and assessed for 13 endpoints. Zebrafish acquisition and analysis program (ZAAP), a custom program designed to inventory, acquire, and manage zebrafish data, was used to collect developmental endpoints as either present or absent (i.e., binary responses were recorded). If mortality occurred for an embryo (at either 24 or 120 hpf), the non-mortality endpoints were not measured.

[7] = Tanguay_ZF_120hpf_ANY: Oregon State University Tanguay Lab 120 Hour Post-fertilization zebrafish Assay for Any Mortality and Malformation (AID 2284404)
Summary of the method: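 Dechorionated Tropical 5D wild-type embryos, one per well from 6 hpf, static exposure in sealed, dark plates at 28C until 120 hpf, 0.64% DMSO final. Brightfield scoring of mortality and malformations as binary presence/absence, pooling 13 morphology endpoints.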

[8] = CCTE_Padilla_ZF_Score.Craniofacial: CCTE's 144 Hour Post-fertilization zebrafish Assay Score for Craniofacial Malformation, Padilla Lab (AID 2284405)
Summary of the method: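 Wild-type zebrafish embryos (with chorions), one per well in 10% Hanks', were dosed at 6–8 hpf in sealed plates and kept at 26C. They were rinsed at 5 dpf. At 6 dpf two blinded assessors scored craniofacial malformations by brightfield stereomicroscopy.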

[9] = CCTE_Padilla_ZF_Score.Edema: CCTE's 144 Hour Post-fertilization zebrafish Assay Score for Edema Malformation, Padilla Lab (AID 2284406)
Summary of the method: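 Wild-type zebrafish embryos, one per well in Hanks' solution, dosed at 6-8 hpf, sealed and reared at 26C on a 14:10 h cycle; rinsed on 5 dpf. At 6 dpf, blinded assessors scored edema by stereomicroscopy.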

[10] = CCTE_Padilla_ZF_Score.Spine: CCTE's 144 Hour Post-fertilization zebrafish Assay Score for Spine Malformation, Padilla Lab (AID 2284407)
Summary of the method: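 Wild-type zebrafish embryos, one per well in Hanks' solution, dosed at 6–8 hpf in sealed plates at 26C, 14:10 h light:dark; rinsed at 5 dpf. Two blinded assessors scored spinal defects by stereomicroscopy at 6 dpf; fitted versus DMSO.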

Row | Compound | AC50 [1] | outcome [1] | AC50 [2] | outcome [2] | AC50 [3] | outcome [4] | AC50 [5] | outcome [5] | AC50 [6] | outcome [6] | AC50 [7] | AC50 [8] | AC50 [9] | AC50 [10] | outcome [10] | outcome [3] | outcome [7] | outcome [8] | outcome [9]
1 | O=S(=O)(O)C(F)(F)C(F)(F)C(F)(F)C(F)(F)C(F)(F)C(F)(F)C(F)(F)C(F)(F)F | 37.8 µM (active) | inactive | 22.5 µM (active) | inactive | 32.7 µM (active) and 35.6 µM (active) | inactive | 46 µM (active) | inactive | 51.8 µM (active) | inactive | 32.7 µM (active) and 16.7 µM (active) | 8.88 µM (active) and 9.43 µM (active) | 8.88 µM (active) and 7.83 µM (active) | 26.6 µM (active) | inactive | – | – | – | –
2 | O=C(O)C(F)(F)C(F)(F)C(F)(F)C(F)(F)C(F)(F)C(F)(F)C(F)(F)F | – | inactive | – | inactive | – | inactive | – | inactive | – | inactive | – | – | – | – | inactive | inactive | inactive | inactive | inactive

Source: PubChem BioAssay (EPA / NIEHS)
